According to PubChem BioAssay (EPA / NIEHS):
Inconclusive results are not listed. Some structures have more than one record in an assay (separate samples or runs), and their calls can disagree. Active and inactive are the calls of the source. Rule for the calls, unless noted: active = hit-call score of the fitted dose curve at least 0.9, where 1 is the maximum; inactive = score below 0.9.

Assay: CCTE_Shafer_MEA_dev_per_burst_spike_percent: CCTE's Neural Network Formation Assay for Percent of Spikes in a Burst, Shafer Lab (AID 2284032);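 for AC50: fitted as a decrease in burst spike percentage below DMSO baseline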
Outline: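 Rat primary cortical neurons on 16-electrode MEA wells, dosed from plating day 0 for 12 days with renewal on DIV 5 and 9; spikes-in-bursts percentage averaged over bursting electrodes, collapsed as AUC across days 5, 7, 9, 12; loss direction versus DMSO.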

Row | SMILES | AC50 | outcome
1 | C[n+]1ccc(-c2cc[n+](C)cc2)cc1 | 1.71 µM (active) | –
2 | C/C(=C/C=C/[C@@H](C)C(=O)O)[C@H]1CN[C@H](C(=O)O)[C@H]1CC(=O)O | 2.06 µM (active) | inactive
3 | CP(=O)(O)CCC(N)C(=O)O (stereo unspecified) | – | inactive
4 | NCCc1cc(O)c(O)cc1O | 6.25 µM (active) | –
5 | CCOP(=S)(OCC)SCS(=O)C(C)(C)C (stereo unspecified) | – | inactive
6 | C[n+]1ccc(-c2ccccc2)cc1 | – | inactive
7 | O=C(O)CNCP(=O)(O)O | – | inactive
8 | C#CCN(C)[C@H](C)Cc1ccccc1 | – | inactive
9 | Cn1nc(C(F)(F)F)c(CS(=O)(=O)C2=NOC(C)(C)C2)c1OC(F)F | 80.9 µM (active) | –
10 | CCCCC(CC)COC(=O)c1cc(Br)c(Br)c(Br)c1Br (stereo unspecified) | 18.8 µM (active) | –
11 | CC1(C)C(C=C(Cl)c2ccc(Cl)cc2)C1C(=O)OC(C#N)c1ccc(F)c(Oc2ccccc2)c1 (stereo unspecified) | 13 µM (active) | –
12 | CCOP(=O)(Oc1cnc(C(C)(C)C)nc1)OC(C)C (stereo unspecified) | – | inactive
13 | CC1(C)[C@H](C=C(Cl)Cl)[C@H]1C(=O)OCc1c(F)c(F)cc(F)c1F | 23.1 µM (active) | –
14 | CC(=O)[O-].CC(=O)[O-].O.O.O.[Pb+2] | 23.5 µM (active) | –
15 | CC1(C)C(C=C(Cl)Cl)C1C(=O)O[C@H](C#N)c1cccc(Oc2ccccc2)c1 (stereo partly specified) | 4.59 µM (active) | –
16 | CCOP(=O)(OCC)OC(Cl)C(Cl)(Cl)Cl (stereo unspecified) | 1.32 µM (active) | –
17 | CCOP(=O)(OCC)SCSC(C)(C)C | – | inactive
18 | CC1(C)[C@@H](C=C(Cl)Cl)[C@@H]1C(=O)O[C@@H](C#N)c1ccc(F)c(Oc2ccccc2)c1 | 15 µM (active) | –
19 | COP(=O)(OC)SCN1C(=O)c2ccccc2C1=O | – | inactive
20 | CP(=O)(O)CC[C@H](N)C(=O)O | – | inactive
21 | CC(=O)[O-].[Tl+] | – | inactive

Assay: CCTE_Shafer_MEA_dev_active_electrodes_number: CCTE's Neural Network Formation Assay for Number of Active Electrodes, Shafer Lab (AID 2284040; active = hit-call score of the fitted dose curve at least 0.9, where 1 is the maximum;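 for AC50: potency for loss of active electrodes versus DMSO so lower counts are hits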)
Outline: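 Rat cortical primary cultures, 1.5 x 10^5 cells/well, PEI-coated MEA, laminin drop. Continuous exposure DIV 0–12; full media/compound change DIV 5, 9. Readout: electrodes with mean firing ≥5 spikes/min; AUC across days; loss vs DMSO.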

Row | SMILES | AC50 | outcome
22 | C[n+]1ccc(-c2cc[n+](C)cc2)cc1 | 1.25 µM (active) | –
23 | C/C(=C/C=C/[C@@H](C)C(=O)O)[C@H]1CN[C@H](C(=O)O)[C@H]1CC(=O)O | 0.97 µM (active) | inactive
24 | CP(=O)(O)CCC(N)C(=O)O (stereo unspecified) | – | inactive
25 | NCCc1cc(O)c(O)cc1O | 4.79 µM (active) | –
26 | CCOP(=S)(OCC)SCS(=O)C(C)(C)C (stereo unspecified) | – | inactive
27 | C[n+]1ccc(-c2ccccc2)cc1 | 4.33 µM (active) | –
28 | O=C(O)CNCP(=O)(O)O | – | inactive
29 | C#CCN(C)[C@H](C)Cc1ccccc1 | – | inactive
30 | Cn1nc(C(F)(F)F)c(CS(=O)(=O)C2=NOC(C)(C)C2)c1OC(F)F | 73.6 µM (active) | –
31 | CCCCC(CC)COC(=O)c1cc(Br)c(Br)c(Br)c1Br (stereo unspecified) | 18.7 µM (active) | –
32 | CC1(C)C(C=C(Cl)c2ccc(Cl)cc2)C1C(=O)OC(C#N)c1ccc(F)c(Oc2ccccc2)c1 (stereo unspecified) | 12.8 µM (active) | –
33 | CCOP(=O)(Oc1cnc(C(C)(C)C)nc1)OC(C)C (stereo unspecified) | 29.2 µM (active) | –
34 | CC1(C)[C@H](C=C(Cl)Cl)[C@H]1C(=O)OCc1c(F)c(F)cc(F)c1F | 23 µM (active) | –
35 | CC(=O)[O-].CC(=O)[O-].O.O.O.[Pb+2] | 22.3 µM (active) | –
36 | CC1(C)C(C=C(Cl)Cl)C1C(=O)O[C@H](C#N)c1cccc(Oc2ccccc2)c1 (stereo partly specified) | 4.44 µM (active) | –
37 | CCOP(=O)(OCC)OC(Cl)C(Cl)(Cl)Cl (stereo unspecified) | 2.52 µM (active) | –
38 | CCOP(=O)(OCC)SCSC(C)(C)C | 16.2 µM (active) | –
39 | CC1(C)[C@@H](C=C(Cl)Cl)[C@@H]1C(=O)O[C@@H](C#N)c1ccc(F)c(Oc2ccccc2)c1 | 10.2 µM (active) | –
40 | COP(=O)(OC)SCN1C(=O)c2ccccc2C1=O | – | inactive
41 | CP(=O)(O)CC[C@H](N)C(=O)O | – | inactive
42 | CC(=O)[O-].[Tl+] | – | inactive

Assay: CCTE_Shafer_MEA_dev_burst_rate: CCTE's Neural Network Formation Assay for Burst Rate, Shafer Lab (AID 2284042);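 for AC50: potency for loss of burst rate below DMSO control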
Outline: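 Exposure ran continuously over 12 days of network development in rat cortical cultures, with compound refreshed during full media changes on DIV 5 and 9. Single-electrode bursts per recording time, well-mean over active electrodes, trapezoidal AUC across days 5–12, fitted downward relative to DMSO.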

Row | SMILES | AC50 | outcome
43 | C[n+]1ccc(-c2cc[n+](C)cc2)cc1 | 2.29 µM (active) | –
44 | C/C(=C/C=C/[C@@H](C)C(=O)O)[C@H]1CN[C@H](C(=O)O)[C@H]1CC(=O)O | 0.131 µM (active) | inactive
45 | CP(=O)(O)CCC(N)C(=O)O (stereo unspecified) | – | inactive
46 | NCCc1cc(O)c(O)cc1O | – | inactive
47 | CCOP(=S)(OCC)SCS(=O)C(C)(C)C (stereo unspecified) | – | inactive
48 | C[n+]1ccc(-c2ccccc2)cc1 | – | inactive
49 | O=C(O)CNCP(=O)(O)O | – | inactive
50 | C#CCN(C)[C@H](C)Cc1ccccc1 | – | inactive
51 | Cn1nc(C(F)(F)F)c(CS(=O)(=O)C2=NOC(C)(C)C2)c1OC(F)F | – | inactive
52 | CCCCC(CC)COC(=O)c1cc(Br)c(Br)c(Br)c1Br (stereo unspecified) | – | inactive
53 | CC1(C)C(C=C(Cl)c2ccc(Cl)cc2)C1C(=O)OC(C#N)c1ccc(F)c(Oc2ccccc2)c1 (stereo unspecified) | 9.91 µM (active) | –
54 | CCOP(=O)(Oc1cnc(C(C)(C)C)nc1)OC(C)C (stereo unspecified) | – | inactive
55 | CC1(C)[C@H](C=C(Cl)Cl)[C@H]1C(=O)OCc1c(F)c(F)cc(F)c1F | 23.7 µM (active) | –
56 | CC(=O)[O-].CC(=O)[O-].O.O.O.[Pb+2] | – | inactive
57 | CC1(C)C(C=C(Cl)Cl)C1C(=O)O[C@H](C#N)c1cccc(Oc2ccccc2)c1 (stereo partly specified) | 1.95 µM (active) | –
58 | CCOP(=O)(OCC)OC(Cl)C(Cl)(Cl)Cl (stereo unspecified) | 0.945 µM (active) | –
59 | CCOP(=O)(OCC)SCSC(C)(C)C | – | inactive
60 | CC1(C)[C@@H](C=C(Cl)Cl)[C@@H]1C(=O)O[C@@H](C#N)c1ccc(F)c(Oc2ccccc2)c1 | – | inactive
61 | COP(=O)(OC)SCN1C(=O)c2ccccc2C1=O | – | inactive
62 | CP(=O)(O)CC[C@H](N)C(=O)O | – | inactive
63 | CC(=O)[O-].[Tl+] | – | inactive
